Results on 32 molecules are retold here after PubChem BioAssay (NCATS).

Assay [1] can be described thus: Primary qHTS for inhibitors of nuclear receptor binding SET domain protein 2 (NSD2) in an RCH-ACV wild type WT cells (2C) (AID 1645877). Note: nearly all actives have a fitted effect of over 70% in size. Note: potency is the fitted concentration of half-maximal effect. In general terms: Quantitative high-throughput screening tests each substance at several concentrations.
For assay [2], the target named is Glutathione peroxidase 1 (Homo sapiens) (UniProt P07203). Put plainly: Primary qHTS Assay for Inhibitors of Recombinant Selenoprotein Glutathione Peroxidase 1 (GPX1) (AID 1845191). Note: nearly all actives have a fitted effect of over 65% in size. The gist of the method: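 NADPH consumption tracked by fluorescence at 340/450 nm between t=0 and t=15 min, room temperature. Final mix: 10 nM GPX1, 100 nM glutathione reductase, 1 mM GSH, 0.5 mM NADPH, 0.5 mM cumene hydroperoxide, 0.01% BSA; 30 min compound–enzyme preincubation.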

Assay [3] has as its target Phospholipid hydroperoxide glutathione peroxidase GPX4 (Homo sapiens) (UniProt P36969). Briefly: Primary qHTS Assay for Inhibitors of Recombinant Selenoprotein Glutathione Peroxidase 4 (GPX4) (AID 1845192). For activity change, negative = inhibition: series mostly up to about 50 µM. Note: nearly all actives have a fitted effect of over 65% in size. A digest of the protocol:
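NADPH consumption followed by fluorescence at 340/450 nm, t=0 and after 15 min at room temperature. Reaction started with cumene hydroperoxide (0.5 mM final) after 30 min compound–GPX4 preincubation; final 200 nM GPX4, 100 nM GR, 1 mM GSH, 0.5 mM NADPH.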

Results filed as inconclusive are left out. A number with no mark means an inactive call. Activity calls are given as the source filed them. Calls come from the whole dose curve; as a rule, active = well fitted curve in the direction sought with a large enough effect; inconclusive = small, poorly fitted or top-dose-only effect, or another doubt; inactive = no such curve, though single readings can be large; an effect the other way counts as inactive or inconclusive.
% is set by controls: 0 for no effect and ±100 for the full control effect.

Phospholipid hydroperoxide glutathione peroxidase GPX4 (Homo sapiens), sequence (P36969 whole entry, looked up): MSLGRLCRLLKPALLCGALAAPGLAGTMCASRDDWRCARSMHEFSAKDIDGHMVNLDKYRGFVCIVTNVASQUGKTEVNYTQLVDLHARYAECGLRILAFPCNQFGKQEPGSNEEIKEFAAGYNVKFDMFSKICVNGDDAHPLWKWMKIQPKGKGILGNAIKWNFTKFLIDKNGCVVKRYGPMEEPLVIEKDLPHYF
Glutathione peroxidase 1 (Homo sapiens), sequence (P07203 whole entry, looked up): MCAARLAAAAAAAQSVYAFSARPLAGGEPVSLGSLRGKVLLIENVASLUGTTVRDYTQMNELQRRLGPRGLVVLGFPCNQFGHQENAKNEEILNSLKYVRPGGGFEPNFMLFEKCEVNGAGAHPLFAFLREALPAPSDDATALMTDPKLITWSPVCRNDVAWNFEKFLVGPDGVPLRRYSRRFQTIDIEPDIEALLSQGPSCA

Consider `C[C@@](O)(COc1ccc(C#N)cc1)C(=O)Nc1ccc(C#N)c(C(F)(F)F)c1`, for which the Potency result in assay [1], in assay [2] and in assay [3] was “inactive” throughout.
For the molecule `C[C@@]1(C(=O)O)CC[C@]2(C)CC[C@]3(C)C4=CC(=O)c5cc(O)c(O)cc5[C@]4(C)CC[C@@]3(C)[C@@H]2C1`, the Potency result in assay [1], in assay [2] and in assay [3] was “inactive” in each case.
Take `C[C@]12CC[C@H]3[C@@H](CC[C@@]45O[C@@H]4C(O)=C(C#N)C[C@]35C)[C@@H]1CC[C@@H]2O`: the Potency in assay [1] was 13200 nM (active). Further, the Potency result in assay [2] and in assay [3] was “inactive” throughout.
On to `CCN1C[C@]2(COC(=O)c3ccccc3N3C(=O)C[C@H](C)C3=O)CC[C@H](OC)[C@@]34[C@@H]5C[C@H]6[C@H](OC)[C@@H]5[C@](O)(C[C@@H]6OC)[C@](O)([C@@H](OC)[C@H]23)[C@@H]14`, for which the Potency entry in assay [1], in assay [2] and in assay [3] was “inactive” throughout.
With `COC(=O)C1(C)CCC(O)C2(C)c3cc(O)c(C(C)C)cc3C(O)C(OC(C)=O)C12` (stereo unspecified), the Potency result in assay [1], in assay [2] and in assay [3] was “inactive” throughout.
Take `CN1[C@H]2C[C@H](OC(=O)[C@H](CO)c3ccccc3)C[C@@H]1[C@@H](O)C2`: the Potency result in assay [1], in assay [2] and in assay [3] was “inactive” in each case.
Regarding `C[C@H]1C(=O)O[C@H]2[C@H](O)[C@]34C5OC(=O)[C@]3(O[C@@H]3OC(=O)[C@H](O)C34[C@H](C(C)(C)C)[C@H]5O)C12O` (stereo partly specified), the Potency result in assay [1], in assay [2] and in assay [3] was “inactive” each time.
As for `C=C[C@H]1CN2CC[C@H]1C[C@@H]2[C@@H](O)c1ccnc2ccccc12`, the Potency result in assay [1], in assay [2] and in assay [3] was “inactive” each time.
On to `CCCCCCn1c(=O)c(C(=O)Nc2ccc(C(=O)OCCC)cc2)c(O)c2ccccc21`, for which the outcome was “inactive [at 9.23 µM]” in assay [1] and “inactive [at 9.52 µM]” in assay [2]. In assay [3], the activity change, negative = inhibition was 18.5% [at 9.73 µM].
For `CN1[C@@H]2CC[C@H]1CC(OC(=O)C1C=Nc3ccccc31)C2` (stereo partly specified), the Potency result in assay [1], in assay [2] and in assay [3] was “inactive” in each case.
Regarding `C/C=C(\C)C(=O)OC1CC2C(CC=C3CC(OC4CC(OC)C(OC5CC(OC)C(OC6OC(C)C(OC7OC(CO)C(O)C(O)C7O)C(OC)C6O)C(C)O5)C(C)O4)CCC32C)C2(O)CCC(C(C)=O)C12C` (stereo unspecified), the activity change, negative = cell killing in assay [1] is -1.79% [at 9.23 µM]. The Potency result in assay [2] and in assay [3] was “inactive” each time.
Consider `CCC1NC(=O)C2C(Cl)C(Cl)CN2C(=O)C(C(C)O)NC(=O)CC(c2ccccc2)NC(=O)C(CO)NC1=O` (stereo unspecified), for which the Potency result in assay [1], in assay [2] and in assay [3] was “inactive” each time.
As to `COC1=CC(=O)O[C@@H](CCc2ccccc2)C1`, the Potency result in assay [1], in assay [2] and in assay [3] was “inactive” in each case.
Regarding `CC(C)(C)c1cc(C(C)(C)C)c2c(c1)C(O)(C(F)(F)F)C(=O)O2` (stereo unspecified), the Potency result in assay [1], in assay [2] and in assay [3] was “inactive” each time.
Turning to `C/C(=C\c1csc(C)n1)[C@@H]1C[C@@H]2O[C@]2(C)CCC[C@H](C)[C@H](O)[C@@H](C)C(=O)C(C)(C)[C@@H](O)CC(=O)O1`, the Potency in assay [1] was 5.9 nM (active). In addition, the Potency entry in assay [2] and in assay [3] was “inactive” in each case.
For the molecule `OCCCCC#Cc1cncc(OC[C@@H]2CCN2)c1`, the Potency entry in assay [1], in assay [2] and in assay [3] was “inactive” each time.
With `C[C@]12CC[C@H]3[C@@H]([C@H](O)CC4=CC(=O)CC[C@@]43C)[C@@H]1CC[C@@H]2O`, the Potency result in assay [1], in assay [2] and in assay [3] was “inactive” each time.
In the case of `C[C@@H]1C(=O)O[C@H]2[C@H](O)[C@@]34[C@@H]5OC(=O)[C@@]3(O[C@@H]3OC(=O)[C@@H](O)[C@@]34[C@H](C(C)(C)C)[C@H]5O)[C@@]12O`, the Potency result in assay [1], in assay [2] and in assay [3] was “inactive” each time.
Turning to `COC1CC(O[C@H]2CC[C@]3(C=O)C4CC[C@]5(C)[C@@H](C6=CC(=O)OC6)CC[C@]5(O)[C@@H]4CC[C@]3(O)C2)OC(C)C1O[C@@H]1O[C@H](CO)[C@@H](O)[C@H](O)[C@H]1O` (stereo partly specified), in assay [1], the Potency was 85.8 nM (active). Moreover, the Potency entry in assay [2] and in assay [3] was “inactive” throughout.
With `Clc1ccc(OCC2=NCCN2)cc1Cl`, the Potency result in assay [1], in assay [2] and in assay [3] was “inactive” throughout.
For `C/C=C(\C)C(=O)OC1C(C)OC(OC2C(C)OC(OC3CCC4(C)C(=CCC5C4CCC4(C)C(C(C)OC6OC(COC7OC(CO)C(O)C(O)C7O)C(O)C(O)C6O)CCC54O)C3)CC2OC)C(O)C1OC` (stereo unspecified), the activity change, negative = cell killing in assay [1] was -10% [at 9.23 µM]. For the same molecule, the Potency entry in assay [2] and in assay [3] was “inactive” in each case.
Consider `Cc1c(Cl)cccc1S(=O)(=O)Nc1nc(CC(=O)N2CCN(C)CC2)cs1`, for which the Potency entry in assay [1], in assay [2] and in assay [3] was “inactive” throughout.
On to `COc1cc(C)[nH]c(=O)c1CNC(=O)c1c(C)n([C@H](C)C2CCOCC2)c2ccccc12`, for which the Potency result in assay [1], in assay [2] and in assay [3] was “inactive” throughout.
Take `COC1C(O)C(C)OC(OC2C(CO)O[C@@H](O[C@@H]3CC4CCC5C(CC[C@]6(C)[C@@H](C7=CC(=O)OC7)CC[C@]56O)[C@@]4(C)[C@H](O)C3)C(O)C2O)C1O` (stereo partly specified): the Potency in assay [1] was 483 nM (active). The Potency result in assay [2] and in assay [3] was “inactive” throughout.
Consider `CC(=O)OC12C(O)C(C)C3(O)C4C=C(C)C(=O)C4CC(CO)=CC3C1C2(C)C` (stereo unspecified), for which the Potency entry in assay [1], in assay [2] and in assay [3] was “inactive” throughout.
On to `COC1CC(O[C@H]2CC[C@@]3(C)C(=CCC4C3C(O)[C@@H](O)[C@]3(C)[C@@H](C(C)=O)CC[C@]43O)C2)OC(C)C1OC1CC(OC)C(OC2OC(C)C(O)C(O)C2O)C(C)O1` (stereo partly specified), for which, in assay [1], the activity change, negative = cell killing is -4.48% [at 9.23 µM]. Besides, the Potency result in assay [2] and in assay [3] was “inactive” throughout.
As for `CC[C@H]1CN2CC[C@H]1C[C@@H]2[C@@H](O)c1ccnc2ccc(OC)cc12`, the Potency entry in assay [1], in assay [2] and in assay [3] was “inactive” each time.
On to `COCC1OC(=O)c2coc3c2C1(C)C1=C(C3=O)C2CCC(=O)C2(C)CC1O` (stereo unspecified), for which the Potency result in assay [1], in assay [2] and in assay [3] was “inactive” throughout.
With `CN[C@H]1[C@H](O)[C@H](O[C@@H]2[C@@H](O)[C@H](O[C@H]3O[C@H]([C@H](C)O)[C@@H](O)[C@H](O)[C@H]3N)[C@@H](N)C[C@H]2N)OC[C@@]1(C)O`, the Potency entry in assay [1], in assay [2] and in assay [3] was “inactive” in each case.
For the molecule `CC1=C2C(=O)C3[C@@H](CC=C4C[C@@H](O)CC[C@@]43C)[C@@H]2CC[C@]12O[C@@H]1C[C@H](C)CN[C@H]1[C@H]2C` (stereo partly specified), the Potency result in assay [1], in assay [2] and in assay [3] was “inactive” in each case.
With `COC(=O)[C@@]12C(=O)C(C)C(=O)[C@]1(C)C(C)=C[C@H]1[C@]3(C=O)CC[C@H](OC(C)=O)C(C)(C)[C@H]3CC[C@@]12C` (stereo partly specified), the Potency entry in assay [1], in assay [2] and in assay [3] was “inactive” in each case.
Turning to `COc1c(C(C)C)cc2c(c1O)[C@@]1(C(=O)O)CCCC(C)(C)C1CC2` (stereo partly specified), the Potency entry in assay [1], in assay [2] and in assay [3] was “inactive” throughout.
